Experimental findings from PubChem BioAssay are described below.

For some assays here: Potency and affinity values are given separately. Active and inactive are the calls of the source.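 The calls were made as follows, unless noted: active = calcium signal ratio cut to more than 3 SD under the fully stimulated control mean yet still positive, in both repeats and the primary screen; inactive = the rest.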

For test [1], the system named is TRPC4 beta (transient receptor potential cation channel C4), mouse. Kind of test: activators of mouse TRPC4 channel, confirmation, cell-based, Fluo4 calcium, HEK293 TRPC4beta/mu-opioid, duplicates, 10 µM (AID 2426;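 active = fluorescence ratio normalized to control raised more than 50% in primary screen plus both repeat runs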). The following applies: Fluo4 calcium fluorescence, at 10 µM; stronger effect = higher value.
Test [2] relates to transient receptor potential cation channel C4 beta (TRPC4), mouse. The test is described as follows: activators of mouse TRPC4 channel, confirmation, cell-based, second round, Fluo4, HEK293 TRPC4beta/mu-opioid, 1 µM (AID 2461;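 active = primary screen active and over 50% activation in each of two duplicate runs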). The settings on record: Fluo4 calcium fluorescence, at 1 µM; stronger effect = higher value.
The test system of test [3] is TRPC4 (transient receptor potential cation channel C4 beta), mouse. Kind of test: positive allosteric modulators of mouse TRPC4, confirmation, cell-based, second round, Fluo-4, HEK293 TRPC4beta/mu-opioid, 1 µM (AID 2554;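 active = primary screen hit whose fluorescence ratio, in both repeats, exceeds the weak agonist control mean by 3 SD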). The following applies: DAMGO EC20, Fluo-4 calcium flux, at 1 µM; stronger effect = higher value. (In general: Calcium flux is commonly read through the fluorescence of an indicator in the cells.)

Test [4] deals with TRPC4 beta (transient receptor potential cation channel C4), mouse. The test is described as follows: positive allosteric modulators of mouse TRPC4, confirmation, cell-based, Fluo-4, HEK293 TRPC4beta/mu-opioid (AID 2555;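 active = primary screen hit whose calcium fluorescence ratio, in both repeats, exceeds the weak agonist control mean by 3 SD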). The settings on record: DAMGO EC20, Fluo-4 calcium flux, at 10 µM; stronger effect = higher value.
Test [5] addresses Short transient receptor potential channel 4 (Mus musculus) (UniProt Q9QUQ5). Kind of test: inhibitors of mouse TRPC4 channel, confirmation, cell-based, Fluo4, HEK293 TRPC4beta/mu-opioid (AID 2636;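 active = calcium signal cut by more than 3 SD below the full-agonist control yet still positive, in both repeats and the earlier primary screen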). The following applies: DAMGO, Fluo4 calcium flux, at 10 µM; stronger effect = higher value.
Test [6] shares this target. The test is described as follows: inhibitors of mouse TRPC4 channel, confirmation, cell-based, second round, Fluo4, HEK293 TRPC4beta/mu-opioid, 1 µM (AID 2637). The settings on record: Fluo4 calcium flux, DAMGO, at 1 µM; stronger effect = higher value.
Test [7] has the same target. The test is described as follows: mouse TRPC4 channel activators, dose response, cell-based, HEK293 TRPC4/mu-opioid, Fluo-4 calcium (AID 434937;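 active = primary screen activator hit with a dose response curve and TRPC4 channel activation at any tested dose; inactive = no activation, no dose response, or not a primary hit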).
Test [8] has the same target. Kind of test: TRPC4 positive allosteric modulators, dose response, cell-based, HEK293 TRPC4/mu-opioid, Fluo-4 calcium, EC20 DAMGO (AID 434941;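 active = earlier screen potentiator hit that boosts the TRPC4 ion channel at some dose, with a dose response; inactive = no potentiation, no dose response, or not a prior hit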;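 also: calcium entry triggered by an EC20 dose of DAMGO at the co-expressed mu-opioid receptor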).
For test [9] the target is unchanged. The test is described as follows: mouse TRPC4 channel inhibitors, dose response, cell-based, HEK293 TRPC4/mu-opioid, Fluo-4 calcium (AID 434942;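 active = primary screen inhibitor hit that blocks the TRPC4 channel at some tested dose, yielding a dose curve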).
For test [10], the target named is Short transient receptor potential channel 6 (Mus musculus) (UniProt Q61143). The test is described as follows: inhibition of mouse TRPC6 channel, confirmation, selectivity assay for TRPC4 inhibitor project, cell-based, HEK293, membrane potential dye, duplicate (AID 434948;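 active = active in primary screen and both duplicates, each dropping signal beyond three positive-control SD with fluorescence still positive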). The settings on record: HEK293 TRPC6, membrane potential dye fluorescence, at 10 µM, stimulated with maximal-effect acetylcholine; stronger effect = higher value.

For test [11] the target is unchanged. Kind of test: activation of mouse TRPC6 channel, confirmation, selectivity assay for TRPC4 activator project, cell-based, HEK293, membrane potential dye, duplicate (AID 434950;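 active = membrane potential signal rise above negative control mean plus 3 SD in both duplicates, also active in the earlier TRPC4 screen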;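 as to activation: 0% = buffer only wells and 100% = acetylcholine maximal-effect wells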). The following applies: HEK293 TRPC6, membrane potential fluorescence, at 10 µM; stronger effect = higher value.
The target is the same in test [12]. The test is described as follows: TRPC6 potentiation by TRPC4 potentiator hits, confirmation, selectivity assay for TRPC4 potentiator project, HEK293 cells, membrane potential dye, duplicate (AID 434952;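 active = compound raising the membrane signal above positive-control mean plus 3 SD in both repeats, and a primary screen hit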). The following applies: HEK293 TRPC6, membrane potential dye fluorescence, at 10 µM, maximal acetylcholine added after compound; stronger effect = higher value.
The target in test [13] is Short transient receptor potential channel 4 (Mus musculus) (UniProt Q9QUQ5). The test is described as follows: calcium flux activators in TRPC4/5HT1a cells, counter-screen for TRPC4 activator project, cell-based, second counter screen, HEK293 TRPC4/5HT1a, Fluo-4 (AID 434977;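 active = calcium signal rise above buffer-control mean plus 5 SD in both duplicates, and also a hit in the primary screen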;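 as to activation: plate controls were assay buffer for no effect and maximal serotonin response for full effect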). The following applies: Fluo-4 calcium flux, at 10 µM; stronger effect = higher value.
Test [14] can be described thus: calcium flux inhibitors in TRPC4/5HT1a cells, confirmation, counter-screen for TRPC4 inhibitor project, cell-based, second counter screen, HEK293 TRPC4/5HT1a, Fluo-4 (AID 434978;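 active = primary screen active whose calcium signal fell more than 3 SD beyond the full-serotonin control mean in both duplicate plates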;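 as to outcome: serotonin given first at submaximal then at maximal dose after compound preincubation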). The settings on record: Fluo-4 calcium flux, at 10 µM, serotonin added to trigger calcium flux; stronger effect = higher value.
Test [15] deals with TRPC4 (mouse), co-expressed with 5HT1a in HEK293. Kind of test: calcium flux potentiators in TRPC4/5HT1a cells, confirmation, counter-screen for TRPC4 potentiator project, cell-based, second counter screen, HEK293 TRPC4/5HT1a, Fluo-4 (AID 434979;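 active = signal rise over 3 SD above mean of control wells given weak agonist, in both repeats and first screen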). The settings on record: Fluo-4 calcium flux, at 10 µM, serotonin added at its EC20 dose; stronger effect = higher value.
The nature of test [16]: calcium flux activation in mu-opioid HEK293 cells, confirmation, counter-screen for TRPC4 activator project, cell-based, HEK293 mu-opioid receptor line (AID 449723;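 active = hit in primary screen, with calcium signal over 5 SD above buffer well mean in both duplicates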;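 also: counter screen cells carry the mu-opioid receptor alone and lack TRPC4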). The settings on record: Fluo-4 calcium fluorescence, at 10 µM; stronger effect = higher value.
The nature of test [17]: calcium flux enhancement in mu-opioid HEK293 cells, confirmation, counter-screen for TRPC4 allosteric potentiator project, cell-based, HEK293 mu-opioid receptor line (AID 449724;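 active = calcium signal rise more than 3 SD above the low-dose agonist control mean, in both duplicate plates and the primary screen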;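 also: HEK293 cells carrying mu-opioid receptor only with no TRPC4 channel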). The settings on record: Fluo-4 calcium flux, at 10 µM, compound added before EC20 DAMGO stimulus; stronger effect = higher value.
Test [18] can be described thus: thallium flux activation in parental CHO cells, counter-screen for KCNQ1 potentiator project (AID 493006;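 active = duplicate-averaged activation above buffer control mean plus 5 SD of those controls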;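 as to activation: fluorescence ratio of max minus min over baseline after K+ and Tl+ depolarization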). The settings on record: parental CHO-K1 cells, FluxOR thallium flux, at 10 µM; stronger effect = higher value. Background: Counterscreens check selectivity or assay interference.
The target of test [19] is Potassium voltage-gated channel subfamily KQT member 1 (Homo sapiens) (UniProt P51787). The test is described as follows: KCNQ1 potassium channel potentiators, confirmation, FluxOR thallium flux, CHO cells, duplicates (AID 493007;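 active = potentiation averaged over duplicate wells exceeding buffer-only control mean by more than 3 SD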;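 as to outcome: cells depolarized by a potassium plus thallium sulfate stimulus after compound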;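 as to potentiation: 0% = buffer-only wells and 100% = R-L3 activator control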). The settings on record: KCNQ1 cell line, FluxOR thallium flux fluorescence, at 10 µM; stronger effect = higher value, % of reference activator effect, buffer zero.

Test [20] deals with Potassium voltage-gated channel subfamily KQT member 2 (Rattus norvegicus) (UniProt O88943). Kind of test: rat KCNQ2 channel potentiation, selectivity assay for KCNQ1 potentiator project, KCNQ2-CHO-K1 cells (AID 493009;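 active = mean duplicate potentiation above the buffer control mean plus 5 SD of buffer wells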;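 also: assay conditions were tuned for KCNQ1 rather than KCNQ2 modulators; signal is max minus min fluorescence divided by baseline after thallium stimulus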). The following applies: FluxOR thallium flux fluorescence, at 10 µM; stronger effect = higher value, scaled: buffer 0, activator control 100.
Sequence of Potassium voltage-gated channel subfamily KQT member 2 (Rattus norvegicus) (O88943 whole entry, looked up): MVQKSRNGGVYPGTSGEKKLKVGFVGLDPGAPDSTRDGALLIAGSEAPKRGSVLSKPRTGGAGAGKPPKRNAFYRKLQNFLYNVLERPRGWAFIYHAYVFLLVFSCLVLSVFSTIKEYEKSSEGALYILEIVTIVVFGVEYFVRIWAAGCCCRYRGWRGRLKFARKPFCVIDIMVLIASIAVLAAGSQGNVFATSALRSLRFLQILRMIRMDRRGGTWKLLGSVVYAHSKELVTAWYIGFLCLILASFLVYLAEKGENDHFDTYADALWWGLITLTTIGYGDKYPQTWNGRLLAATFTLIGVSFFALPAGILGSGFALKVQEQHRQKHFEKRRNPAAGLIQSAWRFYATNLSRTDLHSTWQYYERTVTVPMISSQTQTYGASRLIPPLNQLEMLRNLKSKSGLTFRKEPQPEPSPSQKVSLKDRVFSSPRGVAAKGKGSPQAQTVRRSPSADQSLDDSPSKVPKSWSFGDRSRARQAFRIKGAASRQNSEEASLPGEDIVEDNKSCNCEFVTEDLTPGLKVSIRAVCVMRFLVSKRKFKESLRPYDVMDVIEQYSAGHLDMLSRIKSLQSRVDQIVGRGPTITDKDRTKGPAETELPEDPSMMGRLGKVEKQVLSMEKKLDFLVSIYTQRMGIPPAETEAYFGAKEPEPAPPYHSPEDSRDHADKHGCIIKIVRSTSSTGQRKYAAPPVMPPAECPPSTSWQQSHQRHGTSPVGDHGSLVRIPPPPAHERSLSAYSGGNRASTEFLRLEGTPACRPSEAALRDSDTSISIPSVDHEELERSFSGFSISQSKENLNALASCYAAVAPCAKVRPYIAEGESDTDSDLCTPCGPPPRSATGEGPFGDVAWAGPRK

Sequence of Short transient receptor potential channel 6 (Mus musculus) (Q61143 whole entry, looked up): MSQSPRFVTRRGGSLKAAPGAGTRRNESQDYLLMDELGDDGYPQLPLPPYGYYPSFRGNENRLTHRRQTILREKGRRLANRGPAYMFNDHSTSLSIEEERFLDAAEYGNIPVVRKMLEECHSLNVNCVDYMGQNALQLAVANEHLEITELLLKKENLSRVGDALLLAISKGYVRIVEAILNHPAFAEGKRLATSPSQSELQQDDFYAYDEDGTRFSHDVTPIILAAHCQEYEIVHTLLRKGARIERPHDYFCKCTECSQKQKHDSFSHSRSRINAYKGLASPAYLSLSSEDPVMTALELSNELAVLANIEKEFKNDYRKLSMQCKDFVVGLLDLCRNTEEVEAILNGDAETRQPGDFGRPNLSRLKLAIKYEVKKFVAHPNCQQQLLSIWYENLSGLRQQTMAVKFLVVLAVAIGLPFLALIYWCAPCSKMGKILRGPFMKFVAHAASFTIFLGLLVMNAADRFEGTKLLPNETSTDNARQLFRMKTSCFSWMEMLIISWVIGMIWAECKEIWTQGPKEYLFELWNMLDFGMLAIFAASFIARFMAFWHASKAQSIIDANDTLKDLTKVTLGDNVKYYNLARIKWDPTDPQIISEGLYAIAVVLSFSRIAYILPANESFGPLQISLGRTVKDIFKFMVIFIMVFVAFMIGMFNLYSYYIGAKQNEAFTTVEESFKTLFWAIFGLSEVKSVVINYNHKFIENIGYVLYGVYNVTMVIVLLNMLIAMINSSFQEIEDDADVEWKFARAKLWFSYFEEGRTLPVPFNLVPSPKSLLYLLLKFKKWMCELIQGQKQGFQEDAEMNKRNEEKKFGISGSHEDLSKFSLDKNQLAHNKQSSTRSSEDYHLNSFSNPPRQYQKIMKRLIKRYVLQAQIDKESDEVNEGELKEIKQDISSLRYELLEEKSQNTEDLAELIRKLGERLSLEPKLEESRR
Sequence of Potassium voltage-gated channel subfamily KQT member 1 (Homo sapiens) (P51787 whole entry, looked up): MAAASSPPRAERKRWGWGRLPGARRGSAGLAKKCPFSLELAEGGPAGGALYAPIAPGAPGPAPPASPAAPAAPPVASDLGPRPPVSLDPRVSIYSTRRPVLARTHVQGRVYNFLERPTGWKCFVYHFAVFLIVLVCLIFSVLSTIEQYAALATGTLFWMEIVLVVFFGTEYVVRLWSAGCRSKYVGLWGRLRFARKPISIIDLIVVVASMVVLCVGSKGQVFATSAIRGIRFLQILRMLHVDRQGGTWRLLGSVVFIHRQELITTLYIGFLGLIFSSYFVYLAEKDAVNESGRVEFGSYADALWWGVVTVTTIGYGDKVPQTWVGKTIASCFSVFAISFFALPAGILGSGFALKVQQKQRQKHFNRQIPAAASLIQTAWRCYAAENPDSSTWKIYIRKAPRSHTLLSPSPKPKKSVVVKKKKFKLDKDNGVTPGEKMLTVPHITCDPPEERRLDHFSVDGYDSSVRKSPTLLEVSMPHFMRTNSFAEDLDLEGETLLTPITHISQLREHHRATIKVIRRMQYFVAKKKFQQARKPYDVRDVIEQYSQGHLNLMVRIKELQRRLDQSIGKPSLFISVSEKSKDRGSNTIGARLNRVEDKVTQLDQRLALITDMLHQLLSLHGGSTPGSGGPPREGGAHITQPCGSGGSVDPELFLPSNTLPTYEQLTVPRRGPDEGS
Sequence of Short transient receptor potential channel 4 (Mus musculus) (Q9QUQ5 whole entry, looked up): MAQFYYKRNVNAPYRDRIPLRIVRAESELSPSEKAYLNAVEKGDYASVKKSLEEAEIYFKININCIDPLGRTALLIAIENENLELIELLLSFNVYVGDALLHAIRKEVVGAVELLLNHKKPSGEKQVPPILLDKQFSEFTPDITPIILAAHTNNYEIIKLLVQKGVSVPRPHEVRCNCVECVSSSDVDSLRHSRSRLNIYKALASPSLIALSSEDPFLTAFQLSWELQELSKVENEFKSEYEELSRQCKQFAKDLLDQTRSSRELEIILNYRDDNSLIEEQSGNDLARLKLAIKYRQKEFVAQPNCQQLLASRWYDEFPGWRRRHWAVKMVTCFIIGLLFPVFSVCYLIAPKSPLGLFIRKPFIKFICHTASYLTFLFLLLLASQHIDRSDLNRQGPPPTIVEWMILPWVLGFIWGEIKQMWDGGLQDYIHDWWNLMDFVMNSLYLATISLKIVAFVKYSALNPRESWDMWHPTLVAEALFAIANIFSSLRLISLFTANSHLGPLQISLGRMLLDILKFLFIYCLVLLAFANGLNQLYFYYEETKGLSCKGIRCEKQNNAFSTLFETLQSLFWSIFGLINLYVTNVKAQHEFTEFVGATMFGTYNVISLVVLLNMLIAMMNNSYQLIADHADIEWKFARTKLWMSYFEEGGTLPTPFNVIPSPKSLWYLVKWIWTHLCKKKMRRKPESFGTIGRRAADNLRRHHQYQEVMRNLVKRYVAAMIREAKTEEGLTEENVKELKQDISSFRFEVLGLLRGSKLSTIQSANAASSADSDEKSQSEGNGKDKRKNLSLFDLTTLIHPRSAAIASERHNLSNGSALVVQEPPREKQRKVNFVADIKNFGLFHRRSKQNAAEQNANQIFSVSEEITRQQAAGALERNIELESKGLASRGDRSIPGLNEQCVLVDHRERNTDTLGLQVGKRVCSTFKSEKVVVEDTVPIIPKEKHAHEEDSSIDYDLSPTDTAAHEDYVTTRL

Consider `Cc1cc(OCC(=O)NNC(=S)NC(=O)c2cccs2)ccc1Cl`, for which the result in test [1], in [2], in test [3], in [4], in test [5] and in test [6] was inactive. Also, the result in test [7], in [8], in test [9], in test [10], in [11] and in test [12] was inactive. Further, the result in test [13], in test [14], in test [15], in [16] and in [17] was inactive.

As for `CCCc1nc2oc3c(NCCCN(C)C)ncnc3c2c2c1CCCC2`, the outcome in test [1], in test [2], in [3], in test [4], in test [5] and in test [6] was inactive. The result in [7], in [8], in test [9], in test [10], in test [11] and in test [12] was inactive. The result in test [13], in [14], in test [15], in [16], in test [17] and in test [18] was inactive. Besides, the result in test [19] and in test [20] was inactive.

Take `CCN(CC)c1ncnc2sc3c(c12)CCC3`: the outcome in test [1], in test [2], in test [3], in test [4], in test [5] and in test [6] was inactive. Also, the result in [7], in [8], in test [9], in [10], in test [11] and in [12] was inactive. Moreover, the outcome in test [13], in [14], in [15], in [16], in test [17] and in [18] was inactive. For the same compound, the result in test [19] and in [20] was inactive.

Take `CCCCc1nnc(NC(=O)C2CCN(c3ncnc4sc(C)c(C)c34)CC2)s1`: the result in test [1], in test [2], in test [3], in test [4], in test [5] and in [6] was inactive. For the same compound, the result in test [7], in test [8], in test [9], in test [10], in test [11] and in [12] was inactive. Moreover, the result in test [13], in [14], in test [15], in test [16] and in [17] was inactive.

Regarding `CC(=NCCN1CCN(C(C)=C2C(=O)c3ccccc3C2=O)CC1)C1=C(O)CC(C)(C)CC1=O`, the outcome in [1], in [2], in test [3], in test [4], in test [5] and in test [6] was inactive. The result in [7], in test [8], in test [9], in test [10], in test [11] and in test [12] was inactive. The outcome in test [13], in test [14], in test [15], in test [16] and in test [17] was inactive.

For `Cc1ccc(C(=O)O)cc1N=Cc1cc(Br)cc(Br)c1O`, the outcome in test [1], in test [2], in test [3], in [4], in [5] and in test [6] was inactive. Besides, the result in test [7], in test [8], in test [9], in test [10], in test [11] and in test [12] was inactive. The outcome in test [13], in [14], in [15], in [16] and in test [17] was inactive. The activation in test [18] is 222% (active). Besides, the potentiation in test [19] was 164% (active); in [20], 192% (active).

In general, inhibition refers to the drop in the measured response relative to a control, in per cent. For the compound `O=C(C1CCN(S(=O)(=O)c2cccnc2)CC1)N1CCN(c2ccc(Cl)cc2)CC1`, the result in test [1], in test [2], in [3], in test [4], in test [5] and in [6] was inactive. Further, the result in test [7], in [8], in test [9], in test [10], in test [12] and in [15] was inactive. The result in [16] and in test [17] was inactive. The activation is 35.5% (active) in test [11] and 29.8% (active) in test [13]. Also, the inhibition in test [14] was 42.4% (active).
